# From PubChem BioAssay (NCI)
# The panel holds about 83,000 compounds, 20% with a hit somewhere; the sample as a whole holds those more often.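 Treatment: one concentration, 48 hours, 96-well format. Scoring: percent growth, with anything below 10 considered active.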 Unmarked numbers belong to inactive results. Calls of active or inactive are those of the source.
# Assays:
# Test in all cases: NCI-60 one-dose screen, 48 h (100 = growth as untreated, 0 = no growth, -100 = all killed)
# Details in all cases: 10 µM
# MDA-MB-231 breast = tested on: MDA-MB-231 breast
# RXF 393 renal = tested on: RXF 393 renal
# LOX IMVI melanoma = tested on: LOX IMVI melanoma
# OVCAR-4 ovarian = tested on: OVCAR-4 ovarian
# HS 578T breast = tested on: HS 578T breast
# NCI/ADR-RES ovarian = tested on: NCI/ADR-RES ovarian
# T-47D breast = tested on: T-47D breast
# BT-549 breast = tested on: BT-549 breast
# MDA-MB-435 melanoma = tested on: MDA-MB-435 melanoma
# SW-620 colon = tested on: SW-620 colon
# MCF7 breast = tested on: MCF7 breast
# HCT-116 colon = tested on: HCT-116 colon
# HCC-2998 colon = tested on: HCC-2998 colon
# KM12 colon = tested on: KM12 colon
# SK-MEL-5 melanoma = tested on: SK-MEL-5 melanoma
# COLO 205 colon = tested on: COLO 205 colon
# CCRF-CEM leukemia = tested on: CCRF-CEM leukemia
SMILES,growth (MDA-MB-231 breast),growth (RXF 393 renal),growth (LOX IMVI melanoma),growth (OVCAR-4 ovarian),growth (HS 578T breast),growth (NCI/ADR-RES ovarian),growth (T-47D breast),growth (BT-549 breast),growth (MDA-MB-435 melanoma),growth (SW-620 colon),growth (MCF7 breast),growth (HCT-116 colon),growth (HCC-2998 colon),growth (KM12 colon),growth (SK-MEL-5 melanoma),growth (COLO 205 colon),growth (CCRF-CEM leukemia)
CC1(C)CC(=O)C2=C(C1)N(Cc1ccc(C(=O)O)cc1)C1=C(C(=O)CC(C)(C)C1)C2c1ccc(Cl)cc1,106%,111%,61.7%,99.5%,105%,95.3%,91.9%,93.5%,102%,101%,89.6%,106%,101%,108%,–,–,–
COc1ccc(C(=O)COc2ccc(NC(=O)Nc3ccc(Cl)c(C(F)(F)F)c3)cc2)cc1,35.3%,-52.1% (active),-60.5% (active),19%,53.4%,17.7%,12.5%,38%,27.3%,54.6%,17.1%,–,1.03% (active),13.6%,-67.3% (active),–,–
Cc1ccc2c(c1)C(=O)/C(=C/c1ccc([N+](=O)[O-])cc1)S2,98.1%,109%,105%,83.4%,86%,95.3%,86.3%,101%,98.9%,49.4%,3.81% (active),14.3%,103%,105%,95.1%,–,–
O=C(CC(=O)Nc1ccc(Oc2ncnc3scc(Nc4n[nH]c(=S)s4)c23)cc1)Nc1ccc(Br)cc1,101%,129%,–,106%,96.7%,103%,86.3%,108%,103%,101%,86.8%,–,112%,–,–,107%,–
Cn1cc(-c2nnc(N)nc2-c2c[nH]c3ccccc23)c2cc(Br)cnc21,54.8%,-20.1% (active),–,46.5%,77.3%,-5.86% (active),29.4%,17%,5.61% (active),57.8%,14%,22.8%,-27% (active),51.1%,–,–,–
COc1ccc(C2c3sc4ccc(C)cc4c3Oc3nc[nH]c(=O)c32)cc1 (stereo not given),83.6%,85.7%,–,85.3%,78.5%,65.4%,83.4%,77.9%,-0.755% (active),67.1%,69.6%,90.2%,94%,61.1%,–,–,–
O=C(Nc1ccc(OCc2ccc(Cl)cc2)cc1)Nc1ccc(Cl)c(C(F)(F)F)c1,13.4%,-21% (active),-72.5% (active),13.8%,22.1%,1.08% (active),3.95% (active),-17% (active),14.2%,25.1%,1.78% (active),–,3.51% (active),10.2%,–,-80.6% (active),–
O=C(CC(=O)Nc1ccc(Oc2ncnc3scc(Nc4n[nH]c(=S)s4)c23)cc1)Nc1ccc(Cl)cc1,73.8%,94.8%,69%,90.2%,86%,89.6%,55.1%,80.2%,83.2%,93.5%,11.7%,92.5%,99.8%,–,89%,–,–
Cn1cc(/C=C(/SS/C(=C/c2cn(C)c3cccc(C(=O)O)c23)C(=O)O)C(=O)O)c2c(C(=O)O)cccc21,102%,112%,–,99.6%,108%,93.4%,101%,114%,98%,116%,92.6%,118%,99.8%,103%,100%,112%,106%
